# Results taken from the supplement of paper PMC11001985.
# A number with no mark means an inactive call.
# Compound: C#CCNC(=O)CCSSCCC(=O)NCCc1ccc(C=O)c(C=O)c1
# Test: lysine labeling ratio R10:1 (500 µM / 50 µM probe), SILAC-ABPP in living cells; higher = lower intrinsic lysine reactivity toward the probe, active = 2 or less
# Conditions: HeLa; probe concentrations 500 vs 50 µM
# Method in brief: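 SILAC light and heavy living HeLa cells in PBS at room temperature were labelled with 50 µM or 500 µM of an alkyne-tagged, disulfide-linked lysine probe, with forward and reverse label swaps. Mixed lysates were clicked to biotin-azide, trypsin-digested, captured on neutravidin, DTT-released, alkylated and analysed by LC-MS/MS on a TIMS-TOF Pro. R is the filtered median high-probe/low-probe MS1 peptide ratio per lysine, then the median across forward and reverse replicates. Ratios are capped at 20.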
# UniProt P09758, sequence (P09758 whole entry): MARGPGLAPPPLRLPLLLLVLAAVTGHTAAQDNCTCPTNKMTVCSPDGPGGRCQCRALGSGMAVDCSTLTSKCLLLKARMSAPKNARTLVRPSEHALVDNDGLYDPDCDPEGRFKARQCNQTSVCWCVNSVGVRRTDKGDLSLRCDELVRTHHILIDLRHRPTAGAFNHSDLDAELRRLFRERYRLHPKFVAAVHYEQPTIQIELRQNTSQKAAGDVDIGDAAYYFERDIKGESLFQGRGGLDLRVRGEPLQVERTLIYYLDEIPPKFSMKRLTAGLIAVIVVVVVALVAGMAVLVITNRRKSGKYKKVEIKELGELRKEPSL
# UniProt P46531, sequence (P46531 whole entry): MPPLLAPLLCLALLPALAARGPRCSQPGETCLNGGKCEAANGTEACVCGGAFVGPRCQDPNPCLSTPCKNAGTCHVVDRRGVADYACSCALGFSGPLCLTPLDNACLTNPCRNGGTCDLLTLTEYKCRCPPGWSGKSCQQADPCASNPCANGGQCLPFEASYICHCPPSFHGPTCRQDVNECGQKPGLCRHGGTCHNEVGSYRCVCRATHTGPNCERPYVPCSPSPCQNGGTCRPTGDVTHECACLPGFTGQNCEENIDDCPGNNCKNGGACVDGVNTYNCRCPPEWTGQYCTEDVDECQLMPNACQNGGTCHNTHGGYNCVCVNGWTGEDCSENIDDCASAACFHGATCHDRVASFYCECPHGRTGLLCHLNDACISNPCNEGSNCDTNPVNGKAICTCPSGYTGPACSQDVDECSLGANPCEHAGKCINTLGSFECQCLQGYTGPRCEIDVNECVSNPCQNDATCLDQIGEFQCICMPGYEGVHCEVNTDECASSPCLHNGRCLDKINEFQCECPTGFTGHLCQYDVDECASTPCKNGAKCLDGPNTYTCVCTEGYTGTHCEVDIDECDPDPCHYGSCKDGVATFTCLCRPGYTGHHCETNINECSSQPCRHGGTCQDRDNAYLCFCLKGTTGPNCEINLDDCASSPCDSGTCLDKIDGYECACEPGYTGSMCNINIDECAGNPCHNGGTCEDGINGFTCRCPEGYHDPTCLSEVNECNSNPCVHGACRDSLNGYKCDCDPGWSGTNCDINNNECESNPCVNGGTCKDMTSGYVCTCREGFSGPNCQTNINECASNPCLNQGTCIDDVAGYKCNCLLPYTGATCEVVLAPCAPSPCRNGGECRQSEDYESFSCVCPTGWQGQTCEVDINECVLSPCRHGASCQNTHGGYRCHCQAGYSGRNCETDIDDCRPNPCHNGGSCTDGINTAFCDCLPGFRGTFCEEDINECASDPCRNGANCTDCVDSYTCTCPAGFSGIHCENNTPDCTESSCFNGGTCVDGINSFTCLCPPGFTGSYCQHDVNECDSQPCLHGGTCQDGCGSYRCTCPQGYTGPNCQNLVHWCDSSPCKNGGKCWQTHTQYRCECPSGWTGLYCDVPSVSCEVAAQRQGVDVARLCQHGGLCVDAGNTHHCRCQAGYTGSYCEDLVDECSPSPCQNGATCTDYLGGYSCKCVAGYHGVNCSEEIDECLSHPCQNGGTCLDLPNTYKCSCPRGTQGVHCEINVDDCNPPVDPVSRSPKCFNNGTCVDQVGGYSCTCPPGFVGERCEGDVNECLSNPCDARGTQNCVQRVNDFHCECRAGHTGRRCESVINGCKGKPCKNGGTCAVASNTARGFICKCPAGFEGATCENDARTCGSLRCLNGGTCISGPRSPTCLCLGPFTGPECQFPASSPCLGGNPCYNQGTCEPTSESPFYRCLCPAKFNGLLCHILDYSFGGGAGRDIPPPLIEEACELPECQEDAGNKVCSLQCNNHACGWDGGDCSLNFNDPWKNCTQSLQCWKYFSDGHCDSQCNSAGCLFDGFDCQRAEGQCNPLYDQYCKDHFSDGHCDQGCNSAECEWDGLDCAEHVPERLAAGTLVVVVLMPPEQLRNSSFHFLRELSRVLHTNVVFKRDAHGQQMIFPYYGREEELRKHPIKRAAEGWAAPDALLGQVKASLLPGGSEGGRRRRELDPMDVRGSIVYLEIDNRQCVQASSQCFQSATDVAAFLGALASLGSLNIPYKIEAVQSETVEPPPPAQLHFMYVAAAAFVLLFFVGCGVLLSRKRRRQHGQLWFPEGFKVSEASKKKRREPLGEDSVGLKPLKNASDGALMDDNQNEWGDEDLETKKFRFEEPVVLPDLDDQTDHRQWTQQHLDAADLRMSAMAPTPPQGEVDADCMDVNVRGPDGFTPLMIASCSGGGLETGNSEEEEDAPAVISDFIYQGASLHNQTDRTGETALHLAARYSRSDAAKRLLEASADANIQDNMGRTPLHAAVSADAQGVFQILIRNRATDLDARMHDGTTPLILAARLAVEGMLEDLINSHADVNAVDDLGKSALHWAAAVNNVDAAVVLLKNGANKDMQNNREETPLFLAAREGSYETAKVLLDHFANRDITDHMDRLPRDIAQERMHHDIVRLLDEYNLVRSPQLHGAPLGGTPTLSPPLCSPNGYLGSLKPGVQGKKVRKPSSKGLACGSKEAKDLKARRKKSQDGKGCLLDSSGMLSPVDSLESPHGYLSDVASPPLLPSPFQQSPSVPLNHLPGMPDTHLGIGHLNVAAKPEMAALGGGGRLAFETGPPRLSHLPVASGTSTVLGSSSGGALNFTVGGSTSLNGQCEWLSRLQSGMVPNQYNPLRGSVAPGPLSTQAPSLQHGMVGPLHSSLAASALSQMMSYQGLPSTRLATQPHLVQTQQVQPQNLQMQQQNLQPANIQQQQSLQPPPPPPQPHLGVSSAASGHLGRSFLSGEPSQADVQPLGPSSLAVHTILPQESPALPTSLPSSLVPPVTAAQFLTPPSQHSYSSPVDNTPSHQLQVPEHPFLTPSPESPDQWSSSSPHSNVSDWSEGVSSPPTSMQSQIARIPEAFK
# UniProt P05783, sequence (P05783 whole entry): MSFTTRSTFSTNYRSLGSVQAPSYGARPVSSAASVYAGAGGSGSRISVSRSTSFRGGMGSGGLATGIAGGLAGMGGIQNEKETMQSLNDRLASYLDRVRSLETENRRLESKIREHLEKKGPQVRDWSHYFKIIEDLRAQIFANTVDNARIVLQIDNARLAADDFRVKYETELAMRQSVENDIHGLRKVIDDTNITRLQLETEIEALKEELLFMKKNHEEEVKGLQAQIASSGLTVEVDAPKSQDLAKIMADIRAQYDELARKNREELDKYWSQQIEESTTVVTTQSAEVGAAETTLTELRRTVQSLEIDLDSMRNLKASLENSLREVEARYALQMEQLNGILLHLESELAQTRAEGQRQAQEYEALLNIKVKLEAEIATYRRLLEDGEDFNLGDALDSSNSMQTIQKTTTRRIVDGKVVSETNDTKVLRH
# UniProt Q13308, sequence (Q13308 whole entry): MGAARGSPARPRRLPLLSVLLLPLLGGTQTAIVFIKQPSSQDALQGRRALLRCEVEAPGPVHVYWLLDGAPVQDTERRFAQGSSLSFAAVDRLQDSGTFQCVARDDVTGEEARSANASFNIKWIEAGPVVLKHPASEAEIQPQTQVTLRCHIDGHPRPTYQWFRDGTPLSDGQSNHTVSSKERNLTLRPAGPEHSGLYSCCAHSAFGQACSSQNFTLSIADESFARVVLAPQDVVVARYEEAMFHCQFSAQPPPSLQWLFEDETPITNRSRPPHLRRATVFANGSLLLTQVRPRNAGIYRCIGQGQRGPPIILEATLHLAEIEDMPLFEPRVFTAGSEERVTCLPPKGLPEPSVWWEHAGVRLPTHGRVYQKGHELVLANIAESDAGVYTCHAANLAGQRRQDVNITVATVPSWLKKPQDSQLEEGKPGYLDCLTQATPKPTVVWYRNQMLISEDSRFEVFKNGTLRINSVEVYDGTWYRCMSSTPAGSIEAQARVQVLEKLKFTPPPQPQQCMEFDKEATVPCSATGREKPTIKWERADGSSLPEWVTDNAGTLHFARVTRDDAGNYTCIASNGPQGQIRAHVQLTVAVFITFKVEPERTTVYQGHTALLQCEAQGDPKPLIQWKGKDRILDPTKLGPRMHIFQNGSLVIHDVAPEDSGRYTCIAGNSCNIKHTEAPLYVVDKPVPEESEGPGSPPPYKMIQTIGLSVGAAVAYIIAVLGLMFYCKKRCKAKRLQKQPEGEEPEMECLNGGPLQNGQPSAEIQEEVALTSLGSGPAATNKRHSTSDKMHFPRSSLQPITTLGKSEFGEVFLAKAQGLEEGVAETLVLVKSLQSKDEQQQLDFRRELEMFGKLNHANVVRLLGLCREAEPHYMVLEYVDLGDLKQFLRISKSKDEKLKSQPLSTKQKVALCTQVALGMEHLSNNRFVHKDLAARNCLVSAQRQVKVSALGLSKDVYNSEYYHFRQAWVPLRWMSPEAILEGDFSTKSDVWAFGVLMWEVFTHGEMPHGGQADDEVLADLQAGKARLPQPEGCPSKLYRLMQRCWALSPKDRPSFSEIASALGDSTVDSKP
# UniProt P52272, sequence (P52272 whole entry): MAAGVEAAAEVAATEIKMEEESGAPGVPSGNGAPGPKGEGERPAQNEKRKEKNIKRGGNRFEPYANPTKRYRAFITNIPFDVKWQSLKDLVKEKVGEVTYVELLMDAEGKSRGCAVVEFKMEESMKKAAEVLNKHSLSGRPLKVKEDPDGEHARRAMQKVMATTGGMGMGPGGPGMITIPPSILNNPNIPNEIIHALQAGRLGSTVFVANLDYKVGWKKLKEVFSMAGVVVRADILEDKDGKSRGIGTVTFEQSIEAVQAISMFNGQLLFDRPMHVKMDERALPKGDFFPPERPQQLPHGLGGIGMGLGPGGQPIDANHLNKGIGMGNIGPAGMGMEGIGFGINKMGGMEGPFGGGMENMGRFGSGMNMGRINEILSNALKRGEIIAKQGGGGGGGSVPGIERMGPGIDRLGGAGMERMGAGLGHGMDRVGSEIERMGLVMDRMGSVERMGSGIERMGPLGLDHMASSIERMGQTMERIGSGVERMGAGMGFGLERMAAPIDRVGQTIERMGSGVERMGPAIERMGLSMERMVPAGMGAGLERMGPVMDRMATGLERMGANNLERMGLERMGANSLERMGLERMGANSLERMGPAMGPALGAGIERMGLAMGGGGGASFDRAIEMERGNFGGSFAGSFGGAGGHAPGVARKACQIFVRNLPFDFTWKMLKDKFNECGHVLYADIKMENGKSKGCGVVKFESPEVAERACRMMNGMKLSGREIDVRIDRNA
row,Target,lysine labeling ratio R10:1
1,LAMB1 (lysine site: K1492) (UniProt P07942),4.06
2,HNRNPM (lysine site: K698) (UniProt P52272),0.67 (active)
3,HEG1 (lysine site: K1178) (UniProt Q9ULI3),4.55
4,PTK7 (lysine site: K636) (UniProt Q13308),11
5,ITGA2 (lysine site: K1046) (UniProt P17301),6.48
6,UniProt P0C0S5 (lysine site: K16),1.12 (active)
7,S100A4 (lysine site: K35) (UniProt P26447),6.43
8,SHMT2 (lysine site: K181) (UniProt P34897),1.17 (active)
9,P4HB (lysine site: K309) (UniProt P07237),1.42 (active)
10,FSCN1 (lysine site: K399) (UniProt Q16658),3.81
11,PA2G4 (lysine site: K287) (UniProt Q9UQ80),0.997 (active)
12,KRT18 (lysine site: K407) (UniProt P05783),8.64
13,UniProt P62829 (lysine site: K75),4.96
14,L1CAM (lysine site: K56) (UniProt P32004),3.74
15,RPL5 (lysine site: K197) (UniProt P46777),1.37 (active)
16,UniProt Q15223 (lysine site: K190),1.25 (active)
17,CPM (lysine site: K135) (UniProt P14384),0.991 (active)
18,ITGB1 (lysine site: K575) (UniProt P05556),3.24
19,HSPD1 (lysine site: K31) (UniProt P10809),4.2
20,UniProt Q9UHN6 (lysine site: K1182),6.32

row,Target,lysine labeling ratio R10:1
1,HMOX1 (lysine site: K39) (UniProt P09601),1.45 (active)
2,RPL3 (lysine site: K373) (UniProt P39023),2.31
3,FADS2 (lysine site: K108) (UniProt O95864),1.75 (active)
4,TM9SF2 (lysine site: K495) (UniProt Q99805),4.38
5,NUCB2 (lysine site: K184) (UniProt P80303),2.65
6,TLN1 (lysine site: K1190) (UniProt Q9Y490),14.3
7,ACTR3 (lysine site: K348) (UniProt P61158),1.4 (active)
8,RPS19 (lysine site: K115) (UniProt P39019),1.86 (active)
9,NUMA1 (lysine site: K645) (UniProt Q14980),1.09 (active)
10,UniProt Q6ZMR3 (lysine site: K155),2.54
11,EGFR (lysine site: K327) (UniProt P00533),5.84
12,NOTCH1 (lysine site: K185) (UniProt P46531),1.8 (active)
13,UniProt P60228 (lysine site: K409),2.54
14,UniProt P09758 (lysine site: K231),4.22
15,DSTN (lysine site: K78) (UniProt P60981),1.54 (active)
16,FLNB (lysine site: K681) (UniProt O75369),2.09
17,UniProt Q15149 (lysine site: K746),2.49
18,CCT8 (lysine site: K318) (UniProt P50990),2.44
19,CCT5 (lysine site: K392) (UniProt P48643),2.73
20,IGF1R (lysine site: K892) (UniProt P08069),3.9
